This is a sample that favours compounds with a hit; in the whole collection about 0.91% have one here.
TRb-SRC2 inh: TRbeta-SRC2 interaction inhibition; P10828; TRbeta-SRC2 peptide binding, fluorescence polarization; receptor liganded with 1 µM T3; Potency, µM (doses to about 106 µM), for the others: top-dose activity change, negative = inhibition, hits mostly inhibitors; hit rate 0.065% among 280,000; AID 1469;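 also: plate controls were bound peptide for no effect and peptide without receptor for full effect; nearly all actives have a fitted effect of over 50% in size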
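A fluorescence polarization screen tested compounds at multiple concentrations against complex formation between 0.6 uM TRb ligand-binding domain and 20 nM Texas Red SRC2 peptide, with 1 uM T3 present; readout after 5 hr.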
APEX1 inh: APE1 (human) endonuclease inhibition | P27695 | recombinant APE1, TAMRA/BHQ-2 abasic DNA cleavage fluorescence | hit rate 0.35% among 350,000 | Potency, µM (top dose mostly 65.8 µM), inactives show at the top dose activity change, negative = inhibition, actives largely listed as inhibitors | AID 2517;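 also: plate controls were vehicle for no effect and reference inhibitor for full effect; nearly all actives have a fitted effect of over 55% in size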
Target sequence (P27695 whole entry, looked up): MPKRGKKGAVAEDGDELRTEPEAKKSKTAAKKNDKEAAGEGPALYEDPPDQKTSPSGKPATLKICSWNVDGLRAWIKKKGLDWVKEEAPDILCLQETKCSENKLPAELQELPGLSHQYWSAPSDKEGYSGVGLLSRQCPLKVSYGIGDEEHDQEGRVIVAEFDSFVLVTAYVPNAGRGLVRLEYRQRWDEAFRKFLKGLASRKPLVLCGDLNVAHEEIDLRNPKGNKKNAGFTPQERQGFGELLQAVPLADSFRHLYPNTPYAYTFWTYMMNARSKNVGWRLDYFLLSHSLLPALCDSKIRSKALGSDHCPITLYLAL
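Enzyme (0.75 nM final) and test compound are incubated 15 min at room temperature before adding 50 nM quenched THF abasic-site duplex. Cleavage dequenches TAMRA, followed at 525/598 nm over three reads one minute apart.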
WRN helicase inh-1: WRN helicase (human) inhibition | Q14191 | WRN helicase unwinding, fluorescent forked duplex, kinetic | hit rate 0.46% among 360,000 | Potency, µM (series often up to 114 µM), without a hit: at the highest dose activity change, negative = inhibition, usual class: inhibitors | AID 651768; also: % is scaled to controls: 0 for no effect and ±100 for the full control effect; nearly all actives have a fitted effect of over 55% in size
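Fluorescence dequenching readout, ex 525 nm/em 598 nm, kinetic mode: forked duplex DNA (100 nM final) with adjacent fluorophore and quencher unwound by WRN (20 nM final) with 2 mM ATP. Compound preincubation 15 min, room temperature.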
TexasRed fluor: counter-screen for TRb-SRC2 inhibitors: fluorescence interference; TRb/SRC2 Texas Red total fluorescence interference; hit rate 0.29% among 280,000; Potency, µM (series often up to 106 µM), inactives show at the top dose fluorescence change, negative = quenching; AID 1479; active = well fitted curve in either direction with a large enough effect; inconclusive = small, poorly fitted or top-dose-only effect; also: % is scaled to controls: 0 for no effect and ±100 for the full control effect
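Human TRβ ligand-binding domain (0.6 uM) and Texas Red SRC2 peptide (20 nM) in Tris buffer with 1 uM T3 and 5% DMSO were incubated with pinned compound for 5 hr at ambient temperature. Total fluorescence was computed as S + 2P (555/632 nm).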
RECQ1 inh: blocks DNA unwinding by human RECQ1; AID 2549; hit rate 0.54% among 240,000; Potency, µM (titrated, usually from 57.3 µM), inactives show at the top dose activity, negative = inhibition, most hits filed as inhibitors; P46063; RECQ1 DNA unwinding, red fluorescence kinetic read;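 also: plate controls were vehicle for no effect and no enzyme for full effect; nearly all actives have a fitted effect of over 30% in size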
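50 nM RECQ1T1 preincubated 15 min with compound in Tris pH 8.0 buffer with MgCl2, DTT, Tween-20 and 2.5 ug/ml poly(dI-dC); started with 200 nM TAMRA/BHQ-2 forked duplex and 2 mM ATP. Unwinding read as fluorescence (525/598 nm), two reads 2 h apart.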
BLM helicase inh-1: blocks DNA unwinding by human BLM helicase | recombinant BLM DNA unwinding, fluorescence dequenching | Potency, µM (doses to about 56.1 µM), for the others: at the highest dose activity change, negative = inhibition, actives largely listed as inhibitors | hit rate 0.2% among 350,000;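 also: plate controls were vehicle for no effect and no enzyme for full effect; nearly all actives have a fitted effect of over 35% in size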
WRN helicase inh-2: WRN helicase inhibition, cherry-pick retest. shares compounds with WRN helicase inh-1. WRN helicase DNA unwinding, fluorescence kinetic. Potency, µM (highest dose often 57.1 µM), for inactives: at the top dose activity, negative = inhibition, actives largely listed as inhibitors. hit rate 63% among 610. AID 720497; also: nearly all actives have a fitted effect of over 65% in size
TO displacement: DNA binding via thiazole orange displacement | shares compounds with WRN helicase inh-1 | thiazole orange DNA binding displacement, fluorescence | Potency, µM (top dose mostly 57.1 µM), without a hit: at the highest dose activity change, negative = inhibition, hits mostly inhibitors | hit rate 10% among 610 | AID 720499;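 also: drop in dye fluorescence marks compound binding to DNA; % is scaled to controls: 0 for no effect and ±100 for the full control effect; nearly all actives have a fitted effect of over 60% in size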
BLM helicase inh-2: counter-screen for WRN helicase inhibitors: human BLM helicase inhibition; shares compounds with WRN helicase inh-1; Recombinant BLM helicase DNA unwinding, red fluorescence; Potency, µM (titrated, usually from 57.1 µM), without a hit: top-dose activity change, negative = inhibition, most hits filed as inhibitors; hit rate 60% among 610; AID 720503; also: nearly all actives have a fitted effect of over 60% in size
* marks the source's active call; other numbers are inactive results; i = inactive; ? = inconclusive; . = no result shown; [ ] = another dose, or the depositor's remark. Unless noted, calls follow the shape of the dose curve; as a rule, active = well fitted curve in the direction sought with a large enough effect; inconclusive = small, poorly fitted or top-dose-only effect, or another doubt; inactive = no such curve, though single readings can be large; an effect the other way counts as inactive or inconclusive. Potency is read from the fitted curve at half-maximal effect.

SMILES	TRb-SRC2 inh	APEX1 inh	WRN helicase inh-1	TexasRed fluor	RECQ1 inh	BLM helicase inh-1	WRN helicase inh-2	TO displacement	BLM helicase inh-2
CCC(=O)c1ccc(CCCCCC(=O)O)s1	-1.9%	?	?	-6.4%	-14.1%	-3.6%	21.5µM*	2.9%	21.5µM*
Cc1ccc(NC(=O)Cn2c(=O)nc(-c3ccccc3F)c3cc(Cl)ccc32)c(Br)c1	1.5%	.	.	1.1%	.	-9.2%	.	.	.
CC(=O)Nc1ccc(NC(=O)CSc2nnc(NC(=O)C3CC(=O)N(c4ccc(F)cc4)C3)s2)cc1 (stereo unspecified)	.	42.0%	-27.6%	.	.	-0.9%	.	.	.
CN1CCc2nc(SCC(=O)Nc3ccc(OC(F)(F)F)cc3)c(C#N)c(-c3cccs3)c2C1	-1.8%	-0.7%	?	-9.5%	-10.7%	-20.2%	19.2µM*	3.41µM*	24.1µM*
Cc1ccc(NC(=O)CN2C(=O)S/C(=C\c3ccc(-c4cccc(C(=O)O)c4C)o3)C2=O)cc1C	15.8%	?	?	-0.4%	12.4%	?	.	.	.
N#Cc1no[n+]([O-])c1-c1ccccc1	.	11.2%	.	.	.	.	.	.	.
COc1ccc(-c2cn3cccnc3n2)cc1NC(=O)Nc1cc(C)ccc1C	-0.9%	-8.0%	.	?	.	-12.0%	15.2µM*	-7.6%	6.81µM*
Cc1ccc(S(=O)(=O)N2CCCCC2)cc1NC(=O)c1cc(F)c(F)c(F)c1F	.	-8.2%	4.5%	.	.	.	.	.	.
N#C/C(=C\c1ccc(O)c(O)c1)C(=O)NCCc1ccccc1	4.2%	7.4%	7.1%	-3.6%	?	.	.	.	.
COc1ccc(NC(=O)/C(Cl)=C(/Cl)S(=O)Cc2ccccc2)cn1 (stereo unspecified)	2.6%	-8.5%	31.6µM*	-4.4%	-16.9%	-4.8%	?	-2.9%	-18.8%
Oc1cccc(O)c1	3.8%	-6.6%	.	-0.7%	-5.3%	-3.4%	.	.	.
CCN1CCC(O)(/C=C/c2ccc(C(C)C)cc2)C(C(=O)/C=C/c2ccc(C(C)C)cc2)C1 (stereo unspecified)	.	.	15.8µM*	.	.	.	-27.9%	-29.6%	?
Cc1nc2ccc(C(=O)O)cc2c2c1CC(C)S2 (stereo unspecified)	-4.3%	?	31.6µM*	3.9%	i	5.4%	19.2µM*	-17.6%	?
Oc1c(C(c2ccccc2)N2CCOCC2)ccc2ccccc12 (stereo unspecified)	.	.	28.2µM*	.	.	.	?	-19.8%	-24.0%
O=C(CCc1ccc(S(=O)(=O)N2CCOCC2)cc1)N/N=C/c1ccc(F)cc1F	-4.6%	2.6%	-5.5%	0.5%	i	-3.3%	.	.	.
O=C(O)c1ccc2c(c1)C(=O)/C(=C\c1ccco1)C2=O	2.9%	7.94µM*	25.1µM*	?	?	139.5%	?	21.5µM*	-9.8%
COC(=O)C(C)Oc1ccc(Oc2ncc(C(F)(F)F)cc2Cl)cc1 (stereo unspecified)	1.6%[201 µM]	.	.	0.3%[201 µM]	.	.	.	.	.
c1cnc(N2CCN(c3ncc4c(n3)CCNC4)CC2)nc1	-2.8%	.	.	-1.2%	.	14.6%	21.5µM*	?	?
CC(=C/C(=O)O)/C=C/c1ccc(Cl)o1	1.0%	-3.0%	?	-1.4%	-2.7%	85.3%	6.07µM*	-7.0%	3.04µM*
Cc1ccc(NC(=O)c2cccc(OCc3c(C)noc3C)c2)cc1	-9.5%	-6.9%	-8.5%	3.1%	i	-7.8%	.	.	.
